The list is not random: actives were taken first. Their share in the collection is about 7.5%.
FLuc counter – firefly luciferase modulation, counter-screen for miR-21 project | P08659 | purified FLuc, Km substrates, luminescence inhibition | Potency, µM (titrated, usually from 57.5 µM), for the others: top-dose activity change, negative = inhibition, hits mostly inhibitors | 360,000 compounds, 6.9% hits | AID 588342;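 also: plate controls were vehicle for no effect and reference inhibitor for full effect; nearly all actives have a fitted effect of over 55% in size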
Target sequence (P08659 whole entry, looked up): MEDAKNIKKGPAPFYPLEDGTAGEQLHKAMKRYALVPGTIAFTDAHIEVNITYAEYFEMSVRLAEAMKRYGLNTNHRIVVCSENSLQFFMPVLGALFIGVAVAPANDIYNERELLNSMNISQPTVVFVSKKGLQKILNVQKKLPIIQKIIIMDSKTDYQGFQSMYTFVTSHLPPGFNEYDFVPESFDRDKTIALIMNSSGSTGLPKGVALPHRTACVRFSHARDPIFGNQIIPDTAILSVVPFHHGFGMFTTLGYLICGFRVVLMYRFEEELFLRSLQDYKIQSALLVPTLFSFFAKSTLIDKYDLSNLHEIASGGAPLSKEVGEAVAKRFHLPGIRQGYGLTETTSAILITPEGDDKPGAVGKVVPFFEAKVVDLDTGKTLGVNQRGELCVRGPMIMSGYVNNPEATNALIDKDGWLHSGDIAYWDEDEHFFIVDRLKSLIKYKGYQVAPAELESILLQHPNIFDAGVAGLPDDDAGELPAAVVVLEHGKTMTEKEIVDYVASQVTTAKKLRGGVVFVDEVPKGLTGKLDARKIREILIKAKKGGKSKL
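Purified P. pyralis luciferase (10nM final) with 10uM D-luciferin and 10uM ATP (Km levels) in 50mM Tris acetate pH 7.5, 10mM Mg acetate, 0.01% Tween-20, 0.05% BSA; qHTS 6-point titration, ~60 µM downward; luminescence read.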
NPC1 promoter act – activators of NPC1 promoter | 320,000 compounds, 2.4% hits | Potency, µM (doses to about 9.22 µM), inactives show at the highest dose activation, hits mostly activators | Huh7 NPC1 promoter luciferase reporter, 24 h; also: % of control where 0% means no effect; nearly all actives have a fitted effect of over 60% in size
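Luminescence read-out of NPC1 promoter-driven luciferase in stably transfected Huh7 cells; compounds delivered in DMSO and left 24 h at 37C, 5% CO2, qHTS titration format.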
ELG1 genotox – inducers of genotoxicity in HEK293T ELG1-luciferase cells | 330,000 compounds, 1.3% hits | HEK293T ELG1-luciferase reporter, luminescence, 16 h | Potency, µM (highest dose often 46 µM), for the others: at the top dose activity change, positive = activation, usual class: activators; also: % of control where 0% means no effect; nearly all actives have a fitted effect of over 60% in size
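HEK293T cells expressing luciferase-tagged ELG1 were exposed to compound or DMSO vehicle for 16 hr at 37 °C and 5% CO2. Luciferase activity was then measured with ONE-Glo after 30 min at room temperature.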
SMN2 splice enh – SMN2 splice variant enhancement; HEK293 SMN2-luciferase splicing reporter, luminescence, 30-36 h; Potency, µM (titrated, usually from 46.1 µM), inactives show top-dose activity change, positive = activation, hits mostly activators; 210,000 compounds, 2.8% hits; also: % of control where 0% means no effect; nearly all actives have a fitted effect of over 55% in size
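HEK293 cells carry an SMN2 […]–luciferase reporter in which exon 7 inclusion puts luciferase in frame. Cells were plated 10-12 h before compound addition, then incubated 30-36 h at 37C. ONE-Glo luminescence was read; sodium butyrate at 4.5 mM final served as control.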
Rab9 prom act – activates the Rab9 promoter. Huh7 Rab9 promoter-luciferase reporter, luminescence, 24 h. Potency, µM (doses to about 9.22 µM), for the others: at the top dose activation, negative = inhibition, most hits filed as activators. 320,000 compounds, 2.8% hits. AID 485297; also: % of control where 0% means no effect; nearly all actives have a fitted effect of over 60% in size
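Huh7 reporter line, Rab9 promoter upstream of luciferase. Compound exposure 24 h at 37 °C in reduced-serum medium with 10% FBS. Read-out: luminescence.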
Starred values were filed as active, the others as inactive; ? = inconclusive; · = no result given; [ ] = remark or other dose. Calls follow the shape of the dose curve; as a rule, active = well fitted curve in the direction sought with a large enough effect; inconclusive = small, poorly fitted or top-dose-only effect, or another doubt; inactive = no such curve, though single readings can be large; an effect the other way counts as inactive or inconclusive. Potency is read from the fitted curve at half-maximal effect.

SMILES	FLuc counter	NPC1 promoter act	ELG1 genotox	SMN2 splice enh	Rab9 prom act
NNC(=O)[C@@H](O)[C@H](O)C(=O)NN	·	·	·	-13.0%[9.22 µM]	·
CC(C)c1ccc(NC(=O)c2n[nH]c(=O)c3ccccc23)cc1	-0.9%	?	?	5.62µM*	1.58µM*
COc1ccc(N=Cc2oc3ccc4ccccc4c3c2O)cc1	?	?	22.1%	12.6µM*	3.16µM*
NC(=O)CN1C(=O)C(=O)N(Cc2ccccc2)C1=O	4.6%	-2.5%	-4.0%	·	-7.5%
O=C(NCCO)c1cccc2c1-c1ccccc1C2=O	4.0%	0.7%	1.2%	14.4%	0.1%
Cc1cccc(NC(=O)CSc2cccc[n+]2[O-])c1C	·	·	-0.1%	·	·
Cc1cccc(NC(=O)COc2ccc3c(c2)CCC3)n1	10.7µM*	24.9%	17.5%	·	?
COc1ccc(N(CC(=O)NCCc2ccccc2)C(=O)CCC(=O)Nc2ccccn2)cc1	-0.1%	-1.3%	2.2%	·	-0.1%
COc1ccc(NC(=O)CC(C)c2ccccc2)c([N+](=O)[O-])c1 (configuration not stated)	-1.9%	3.0%	-0.8%	15.6%	-2.9%
Cc1cc(C(=O)Nc2ccc3ccccc3c2)oc1C	2.13µM*	0.631µM*	9.2µM*	·	0.794µM*
CCOCC(O)CNC(=O)c1ccc2nc(Cc3ccc(OC)c(OC)c3)oc2c1 (configuration not stated)	-4.2%	?	1.5%	·	-2.7%
O=C1S/C(=C\C=C\c2ccco2)C(=O)N1c1ccccc1	?	?	8.1%	-8.7%	?
COc1cc(/C=C2/C(=O)NN(c3ccc(C)c(Cl)c3)C2=O)cc([N+](=O)[O-])c1O	19µM*	-4.5%	0.8%	·	5.5%
COC(=O)Cn1ncn2c(cc3oc(C)cc32)c1=O	15.1µM*	?	?	?	2.51µM*
CCOC(=O)N1N=C(c2ccccc2)CC1(O)C(F)(F)F (configuration not stated)	13.5µM*	3.55µM*	?	?	2.24µM*
Cc1cccc(-n2c(=O)c3ccccc3n(Cc3ccccc3C#N)c2=O)c1	-0.3%	·	·	2.6%	·
Clc1ccccc1Cn1nnc(-c2cccs2)n1	15.1µM*	3.16µM*	18.4µM*	12.6µM*	3.55µM*
COc1ccc(CCN(C)C(=O)CCc2nnc(-c3ccccc3)o2)cc1OC	19µM*	4.47µM*	?	·	3.16µM*
Cc1cc(C(=O)N/N=C2\CC(=O)CC(C)(C)C2)c(C)n1-c1ccccc1	-18.0%	0.3%	0.7%	-48.5%	-2.9%
Cc1ccccc1/C(N)=N/OC(=O)/C=C/c1ccccc1	?	25.2%	?	?	?
CCC(C)[C@H](NC(=O)[C@@H]1CSC2c3ccccc3C(=O)N21)C(=O)NCC1CCCO1 (some centres not stated)	-1.4%	-1.8%	0.9%	·	-4.0%
CCN(CC)c1ccc(/C=C(\C#N)C(N)=S)cc1	21.3µM*	-1.2%	8.3%	·	1.0%
COc1ccc(OC)c(-c2csc(NC(=O)c3ccccc3F)n2)c1	15.1µM*	-0.1%	8.3%	·	-2.8%
CC(NC(=O)c1ccc2nc(Cc3ccccc3)oc2c1)c1ccccc1 (configuration not stated)	-2.3%	·	·	·	·
CCOC(=O)CSc1nnc(-c2ccc(OC)cc2OC)o1	9.53µM*	-0.5%	2.9%	7.1%	1.9%
SMILES	FLuc counter	NPC1 promoter act	ELG1 genotox	SMN2 splice enh	Rab9 prom act
COc1ccc(NC(=O)Nc2ccc3c(c2)C(=O)N([C@H](C)CO)C[C@H](C)[C@@H](CN(C)C(=O)NC2CCCCC2)O3)cc1	·	·	4.9%	·	·
O=C(NC(Cc1c[nH]c2ccccc12)C(=O)N/N=C/c1cccnc1)c1cccs1 (configuration not stated)	-0.5%	2.2%	-7.5%	25.1µM*	9.1%
CC1CN(S(=O)(=O)c2ccc(-c3nc4ccccc4s3)cc2)CC(C)O1 (configuration not stated)	0.3%	8.9%	4.8%	5.2%	6.0%
CCN(CC)c1ccc(/C=c2\sc3nc4ccccc4n3c2=O)c(O)c1	?	3.6%	-19.1%	-46.0%	2.2%
CCOc1ccc(N/C(C)=C\C(=O)c2ccc3c(c2)OCCO3)cc1	3.79µM*	2.51µM*	12.4%	·	1.12µM*
CC1=NOC(=O)/C1=C\c1ccc(-c2ccc(Cl)c(C(=O)O)c2)o1	19µM*	1.4%	-1.7%	-2.1%	1.5%
CCOc1cc(/C=N\NC(=O)c2ccc(C)nc2)cc([N+](=O)[O-])c1O	?	4.4%	2.3%	15.0%	-12.0%
CN1CCN(C(=O)COCc2cc(-c3ccc4c(c3)OCO4)on2)CC1	-18.4%	1.9%	9.0%	·	13.8%
COc1cccc(N2CC(C(=O)Nc3nnc(SCC(=O)NC4CCCC4)s3)CC2=O)c1 (configuration not stated)	6.4%	-1.7%	6.0%	·	0.5%
COc1ccc(NC(=O)Nc2nnc(N3CCCCC3C)s2)cc1OC (configuration not stated)	16.9µM*	-1.7%	0.5%	-3.7%	-5.4%
C/C(=N\NC(=O)c1ccc(NS(=O)(=O)c2cccs2)cc1)c1ccccc1	-26.5%	-0.1%	-1.8%	3.9%	-5.0%
CCOC(=O)CSc1nc(N)nc(C)c1Cl	23.9µM*	0.8%	-4.4%	·	-1.6%
COc1cc2c(cc1OC)[C@@H](NC(=O)CCc1ccccc1)[C@H](OCc1ccccc1)C2	·	·	-1.4%	·	·
Cc1ccn2c(Nc3ccc(F)cc3)c(-c3ccc(C)o3)nc2c1	-0.8%	·	·	4.7%	·
CCOC(=O)c1ccc(S(=O)(=O)NC2CCCCCCC2)n1C	0.7%	-0.4%	2.5%	-29.7%	-8.2%
CS(=O)(=O)c1ccc2nc(NC(=O)c3ccc(=O)[nH]c3)sc2c1	6.75µM*	-7.2%	5.5%	·	6.6%
Cc1cc(C)cc(NC(=O)CSc2nccn2Cc2ccco2)c1	?	-5.2%	5.0%	·	1.5%
COc1ccc2c(c1)cc(C)c1nnc(SCC(=O)N(C)c3nc(-c4ccccc4)cs3)n12	1.2%	-8.1%	1.0%	-7.8%	5.1%
COCc1cc(C)nc2oc(C(=O)c3ccccc3)c(N)c12	16.9µM*	-1.3%	4.4%	9.7%	3.4%
CCOc1ccc(C(=O)c2cccs2)cc1	16.9µM*	?	?	11.7%	?
O=C(c1cc(-c2ccccc2)on1)N1CCCCCC1	9.53µM*	1.41µM*	2.31µM*	·	3.55µM*
O=C(Nc1nc(COc2ccccc2)cs1)c1ccccc1F	26.9µM*	7.8%	8.9%	-43.1%	0.7%
CC(C)S	·	·	·	-0.7%	·
COc1ccc(C(=O)N/N=C/c2sc3ccccc3c2O)cc1	13.5µM*	-30.5%	?	-95.1%	-41.8%
CC(=O)Nc1cccc(C(=O)OCC(=O)NC(=O)c2ccccc2)c1	-13.0%	-0.9%	1.8%	·	0.3%
CC(C)(CC(=O)O)CC(=O)N1CCN(c2nc3ccc(Cl)cc3s2)CC1	-16.9%	-1.6%	5.2%	·	-1.4%
O=C(CSc1nnc(Nc2ccccc2)s1)NC1CC1	?	0.3%	4.6%	·	-0.4%

Source: PubChem (National Center for Advancing Translational Sciences (NCATS))
